This is an account of results in PubChem BioAssay (NCI).

The panel holds about 83,000 compounds, 20% with a hit somewhere; the sample as a whole holds those more often.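 Plates (96-well) were seeded with cells, treated with compound at one concentration, and incubated for 48 hours before percent growth was determined.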 Active and inactive are the calls of the source. How the source made its calls: active means growth percent below 10; inactive means the rest.

For the experiment, the system named is CCRF-CEM leukemia. As to the kind of experiment: NCI-60 one-dose screen, 48 h (100 = growth as untreated, 0 = no growth, -100 = all killed). Particulars: 10 µM unless noted.
On to `COc1cc(OC)cc(C2=C3CC[C@@H]4[C@H](CC[C@]5(C)C(=O)CC[C@@H]45)C3=CC3C(O)c4cccnc4N4C(=O)COC234)c1` (stereo not given in full), for which the growth is 104% (inactive).

Regarding `CC(=O)Cc1nsc(NC(=O)c2cc(-c3cc(Cl)cc(Cl)c3)oc2C)n1`, the growth was 103% (inactive).

As to `CCOC(=O)c1cn2ncnc(Oc3ccc(NC(=O)NC4CCCCC4)c(Cl)c3)c2c1C`, the growth was 69.8% (inactive).

Consider `Cc1nnc(NC(=O)c2nc(S(=O)(=O)Cc3ccc(F)cc3)ncc2Cl)s1`, for which the growth is -43.3% (active).

Take `C#CCOc1ccc2ncnc(Nc3ccc(NC(=O)CCl)cc3)c2c1`: the growth is -23.7% (active).

Turning to `CCOC(=O)C#Cc1c(C(=O)OCC)nnn1[C@@H]1O[C@H](CO)[C@H]2OC3(CCCCC3)O[C@H]21`, the growth was 6.89% (active).

Regarding `C/C(=N/O)c1ccc(F)cc1`, the growth was 87.2% (inactive).

As for `CCOC(=O)Cn1c(O)c(N=Nc2ccc(S(N)(=O)=O)cc2)c2cc(Br)ccc21`, the growth is 53.4% (inactive).

In the case of `Cc1nc(N2CCOCC2)sc1S(N)(=O)=O`, the growth was 105% (inactive).

Consider `COc1ccc(OC)c(C(=O)/C=C/c2cc3c(c(OC)c2OC)OCO3)c1`, for which the growth is 40.1% (inactive).

In the case of `O=c1oc2ccccc2cc1C1=NN=C(SCc2ccccc2)SC1`, the growth was 95.3% (inactive).

Consider `COc1ccc(C(=S)N2CCN(c3ccccc3Cl)CC2)cc1OC`, for which the growth was 123% (inactive).

For `Cc1ccc(/C=C2\CN(C(=O)OC(C)(C)C)C/C(=C\c3ccc(C)cc3)C2=O)cc1`, the growth is 3.02% (active).

With `O=C(Nc1nn(-c2ccc(Cl)cc2Cl)nc1-c1ccccc1)c1ccccc1`, the growth was 95.9% (inactive).

In the case of `CCN(CC)c1ccc(/C=C/C(=O)c2ccc(Nc3nc(Nc4ccccc4)nc(Nc4ccccc4)n3)cc2)cc1`, the growth is 5.63% (active).

Take `COC(=O)[C@H]1CCCN1C[C@@H](O)CN1C(=O)/C(=C\c2cc(OC)c(OC)c(OC)c2)c2ccccc21`: the growth was 93.9% (inactive).

Turning to `CN(C)c1ccc(Nc2cc(-c3cccc(OC(F)(F)F)c3)nc3ccc(N4CCCC4)cc23)cc1`, the growth is 3.82% (active).

For `O=C(Nc1cc(Cl)ccc1O)c1ccc(Nc2ccnc(C(F)(F)F)c2)cc1`, the growth was 2.44% (active).

Consider `COc1cc(OC)c2sc(-c3ccc(-n4cncc4-c4ccc(OC)c(OC)c4)cc3)nc2c1`, for which the growth is 53.2% (inactive).

For `O=C1c2cccnc2C(=O)c2c1c(C(=O)NCCCN1CCCCC1)c1ccccn21`, the growth was -25.6% (active).

Take `CCOC(=O)c1ccc2[nH]c(O)c(C(=Nc3ccc(N(C)C(=O)CN4CCN(C)CC4)cc3)c3ccccc3)c2c1`: the growth was 4.58% (active).

As to `CCN1C(=O)N(CC)C2C1NN=c1s/c(=C\c3cccc([N+](=O)[O-])c3)c(=O)n12` (stereo not given), the growth is 10.8% (inactive).

In the case of `CC1=C(Nc2ccc(N3CCN(C)CC3)cc2)C(=O)c2cncnc2C1=O`, the growth is 5.93% (active).

For `O=C1Nc2ccc(Br)cc2/C1=N/c1n[nH]c(=S)s1`, the growth is 104% (inactive).

Regarding `CCN(c1ccc(Cl)cc1)c1nc(-c2ccc([N+](=O)[O-])cc2)cs1`, the growth is 101% (inactive).

As for `C=C(C)[C@@H]1CC[C@]2(C)[C@H](CC=C3[C@@H]4[C@H](C)[C@@H](C)CC[C@]4(CO)CC[C@]32C)[C@@]1(C)CCCN`, the growth is 0.722% (active).

Regarding `O=C(/C=C(/C=C/c1cccc2[nH]ccc12)OB(F)F)/C=C/c1cccc2[nH]ccc12`, the growth was -32.1% (active).

In the case of `CCN1CC(=O)N(/N=C2\C(=O)Nc3ccccc32)C1=S`, the growth is 102% (inactive).

For the compound `CCN1CCN(c2cc(C(=O)Nc3nc(-c4cc(OC)c(OC)c(OC)c4)cs3)cc(C(F)(F)F)c2)CC1`, the growth was 59% (inactive).

In the case of `COc1ccc(-c2nc(/C=C3\SC(=NCc4ccccc4)NC3=O)c3ccccn23)cc1`, the growth is 16.2% (inactive).

As for `CCOC(=O)C(=Cc1cccc(Br)c1)C(=O)OCC`, the growth was 11.7% (inactive).

As for `N#CC1=C(N)Oc2c(sc3c(F)cccc23)C1c1ccc(F)cc1` (stereo not given), the growth is 19.8% (inactive).

On to `CCOc1nc(-c2ccccc2)cc2c(O)c(C(=O)NN)[nH]c(=O)c12`, for which the growth is 103% (inactive).

In the case of `O=C1c2cccc(NCCN=Cc3cc(O)ccc3O)c2C(=O)c2c(NCCN=Cc3cc(O)ccc3O)cccc21`, the growth was -58.7% (active).

Consider `C=CCn1cc(-c2nc3ccccc3s2)c2cc(-c3ccc4c5c(cccc35)C(=O)N(N)C4=O)ccc21`, for which the growth was 104% (inactive).

In the case of `CCOC(=O)CNP(=O)(OC[C@@H](Cc1ccccc1)NC(=O)c1cc2ccccc2s1)Oc1ccccc1` (stereo not given in full), the growth is 86.5% (inactive).

With `CCC(=C(c1ccc(OCCN2CCCC2)cc1)c1ccc(OCCN2CCCC2)cc1)c1ccc(Cl)cc1`, the growth was -38.7% (active).

On to `Oc1c(Cl)cc(Cl)c2ccc(Cn3cc(-c4ccc(C(F)(F)F)cc4)nn3)nc12`, for which the growth was 6.1% (active).

Consider `O=C(NCCCCNC(=O)OCc1ccc2c(Cl)cc(Cl)c(O)c2n1)OCc1ccc2c(Cl)cc(Cl)c(O)c2n1`, for which the growth was 18.3% (inactive).

As for `CCN(CC)CCNC(=O)c1cn2ncnc(Oc3ccc(NC(=O)Nc4ccc(Cl)c(C(F)(F)F)c4)c(F)c3)c2c1C`, the growth is 4.8% (active).
